PubChem BioAssay

What was measured:
[1] = tested on: Human papillomavirus type 1a protein E7 (residues 44-93); experiment: small molecules binding HPV E7 44-93 – biochemical, small-molecule microarray, residues 44-93, 635 nm fluorescence, primary screen (AID 1108); conditions: fluorescence 635 nm, higher = more signal;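 further: E7 fragment applied at 1 µg/mL in TBST for 1 h at 4 C; score combines spot fluorescence with its signal to noise ratio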
[2] = hepatitis C replication reporter changes, two-sided – Huh7 cells, luciferase reporter, HCV replication inhibitor project, primary screen (AID 1109); conditions: Huh7 HCV replicon luciferase reporter, 48 h; higher = more signal;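 further: huh7 hepatoma cells harbouring a luciferase neomycin HCV replicon reporter; luciferase luminescence as measure of HCV replicon replication; test concentration not given here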
[3] = molecular target: Left-right determination factor 2 (Homo sapiens) (UniProt O00292); experiment: small molecules binding LEFTY2 protein – biochemical, small-molecule microarray, 635 nm fluorescence scan, primary screen (AID 1110); conditions: higher = more signal
[4] = molecular target: Calmodulin-1 (Homo sapiens) (UniProt P0DP23); experiment: small molecules binding calmodulin-1 with EGTA – biochemical, small-molecule microarray, Cy5-labelled CALM1, profiling panel (AID 1111); conditions: Cy5-CALM1 binding fluorescence, higher = more signal;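 further: labelled calmodulin applied in Tris saline Tween buffer holding calcium plus EGTA and DTT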
[5] = molecular target: Calmodulin-1 (Homo sapiens) (UniProt P0DP23); experiment: small molecules binding Ca-loaded calmodulin-1 – biochemical, small-molecule microarray, Cy5-labelled CALM1, plus calcium, artefact control for SMM control-protein annotation, profiling panel (AID 1112); conditions: Cy5-CALM1 binding fluorescence, higher = more signal;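 further: score merges spot fluorescence with signal to noise from triplicate slides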
[6] = probe aWnt5a binding to arrayed compounds – biochemical, biotinylated probe, 635/667 nm fluorescence, primary screen (AID 1113); conditions: small-molecule microarray, higher = more signal;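 further: score merges 667 nm fluorescence intensity with signal-to-noise per printed feature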
[7] = probe aShh binding to arrayed compounds – biochemical, biotinylated probe, 635/667 nm fluorescence, primary screen (AID 1114); conditions: small-molecule microarray, higher = more signal;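 further: probe is biotin-labelled aShh protein from a stem cell growth factor screen; measures binding of labelled protein to compounds printed on the slide; score merges feature fluorescence at 667 nm with signal-to-noise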
[8] = probe aNog binding to arrayed compounds – biochemical, biotinylated probe, 635/667 nm fluorescence, primary screen (AID 1115); conditions: small-molecule microarray, higher = more signal;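 further: probe is biotinylated aNog protein used at 0.15 µg/mL for 1 h at 4 C; z-score combines 667 nm fluorescence of each spot with its signal to noise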
[9] = molecular target: Torsin-1A-interacting protein 1 (Homo sapiens) (UniProt Q5JTV8); experiment: compound microarray binding of lysate hLAP1 – cell lysate, small-molecule microarray, COS7 lysate, 635/667 nm fluorescence, primary screen (AID 1116); conditions: 635 nm fluorescence, higher = more signal
[10] = molecular target: Alpha-bungarotoxin (Bungarus multicinctus) (UniProt P60615); experiment: compounds binding labelled alpha-BTX control protein – biochemical, small-molecule microarray, Alexa647 label, 635/667 nm fluorescence, artefact control for SMM control protein annotation, profiling panel (AID 1117); conditions: alpha-BTX-A647 binding fluorescence, higher = more signal
Alpha-bungarotoxin (Bungarus multicinctus), sequence (P60615 whole entry, looked up): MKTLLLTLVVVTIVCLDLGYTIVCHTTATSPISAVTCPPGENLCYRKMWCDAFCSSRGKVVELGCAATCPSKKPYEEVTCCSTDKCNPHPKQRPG

Torsin-1A-interacting protein 1 (Homo sapiens), sequence (Q5JTV8 whole entry, looked up): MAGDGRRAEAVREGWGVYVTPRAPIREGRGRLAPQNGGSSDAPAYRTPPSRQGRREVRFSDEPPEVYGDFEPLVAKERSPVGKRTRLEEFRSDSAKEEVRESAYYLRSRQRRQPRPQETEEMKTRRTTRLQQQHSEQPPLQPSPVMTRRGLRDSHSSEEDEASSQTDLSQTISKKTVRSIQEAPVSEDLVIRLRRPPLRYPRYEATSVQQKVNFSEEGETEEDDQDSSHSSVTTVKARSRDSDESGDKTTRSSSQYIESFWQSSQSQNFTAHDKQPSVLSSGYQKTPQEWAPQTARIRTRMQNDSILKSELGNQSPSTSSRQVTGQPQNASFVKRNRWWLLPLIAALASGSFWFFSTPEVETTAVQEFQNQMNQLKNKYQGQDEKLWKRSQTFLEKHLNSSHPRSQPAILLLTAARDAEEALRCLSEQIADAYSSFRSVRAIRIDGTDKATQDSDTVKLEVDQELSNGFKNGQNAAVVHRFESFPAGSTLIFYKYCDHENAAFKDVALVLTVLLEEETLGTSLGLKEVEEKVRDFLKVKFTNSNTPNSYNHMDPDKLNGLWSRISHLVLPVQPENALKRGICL
Left-right determination factor 2 (Homo sapiens), sequence (O00292 whole entry, looked up): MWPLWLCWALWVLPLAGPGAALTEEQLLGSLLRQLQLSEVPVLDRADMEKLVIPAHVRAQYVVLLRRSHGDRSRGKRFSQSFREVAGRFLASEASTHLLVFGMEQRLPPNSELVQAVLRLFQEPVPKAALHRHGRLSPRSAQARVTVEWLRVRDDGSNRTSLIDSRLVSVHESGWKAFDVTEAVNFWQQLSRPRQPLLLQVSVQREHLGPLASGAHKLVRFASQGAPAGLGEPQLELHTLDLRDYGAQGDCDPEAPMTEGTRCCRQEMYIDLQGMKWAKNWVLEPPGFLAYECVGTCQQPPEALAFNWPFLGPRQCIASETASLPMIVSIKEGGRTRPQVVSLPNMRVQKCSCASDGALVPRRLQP

`[N-]=[N+]=Nc1ccccc1C[C@]1(C(=O)O)N=C(c2ccc(OCCCO)cc2)O[C@H]1c1ccccc1` gave a composite z-score [1] of 1.36, a z-score [2] of 0.939 and a composite z-score [3] of -1.07. It also gave a composite z-score [4] of 0.163, a composite z-score [5] of 0.943 and a composite z-score [6] of 0.2. The composite z-score [7] was -0.0337, the composite z-score [8] was 0.564 and the composite z-score [9] was 0.764. The composite z-score [10] was 0.618.
For `C=CCC(OC(C)=O)[C@@H]1[C@@H](N(Cc2cccc3ccccc23)C(=O)Cc2ccc(F)cc2)c2cc(OCCCO)ccc2N1C(=O)c1ccc(-c2ccccc2)cc1` (stereo not given in full), the composite z-score [1] was -0.658, the z-score [2] was -1.09 and the composite z-score [3] was -0.197. The composite z-score [4] was -0.573, the composite z-score [5] was 0.992 and the composite z-score [6] was -0.236. The composite z-score [7] was -0.0035, the composite z-score [8] was 0.0812 and the composite z-score [9] was 0.171. For the same compound, the composite z-score [10] was -0.395.
Compound `CC(=O)NCCCC[C@@H]1NC(=O)[C@@H]2C[C@H](C(=O)NCCCCCCN)[C@H](c3cccc(OCCO)c3)N2C1=O` has a composite z-score [1] of 0.601, a z-score [2] of -0.69 and a composite z-score [3] of -0.535. For the same compound, the composite z-score [4] was 1.47, the composite z-score [5] was 1.35 and the composite z-score [6] was -0.0519. For the same compound, the composite z-score [7] was -0.0066, the composite z-score [8] was -0.153 and the composite z-score [9] was 1.79. The composite z-score [10] was 2.15.
For `CS(=O)(=O)CCOC(=O)C1=CC(CCCO)=CC(C2CC2)N(Cc2cccc(OC(F)(F)F)c2)C=C1C(=O)OCCS(C)(=O)=O` (stereo not given), the composite z-score [1] was 1.3, the z-score [2] was -1.63 and the composite z-score [3] was -0.022. The composite z-score [4] was 0.238, the composite z-score [5] was 0.478 and the composite z-score [6] was -0.0643. The composite z-score [7] was -0.0243, the composite z-score [8] was 0.576 and the composite z-score [9] was 1.9. The composite z-score [10] was 0.0358.
`COCCCNC(=O)[C@@]1(c2ccc([N+](=O)[O-])cc2)CC(=O)N(CC23CC4CC(CC(C4)C2)C3)[C@@H]1c1ccc(CO)cc1I` showed a composite z-score [1] of 0.952, a z-score [2] of -3.15 and a composite z-score [3] of -0.381. The composite z-score [4] was 0.425, the composite z-score [5] was 0.729 and the composite z-score [6] was -0.104. It also gave a composite z-score [7] of 0.337, a composite z-score [8] of 0.536 and a composite z-score [9] of 0.157. For the same compound, the composite z-score [10] was 1.22.
`O=C1C2C=CC(C(O)C=Cc3ccc([N+](=O)[O-])cc3)N(Nc3ccccc3)C2C(=O)N1c1ccccc1` (stereo not given) showed a composite z-score [1] of 1.36, a z-score [2] of -0.486 and a composite z-score [3] of 0.0857. For the same compound, the composite z-score [4] was 1.37, the composite z-score [5] was -0.0507 and the composite z-score [6] was 0.0037. The composite z-score [7] was -0.0866, the composite z-score [8] was -0.397 and the composite z-score [9] was 0.568. It also gave a composite z-score [10] of 0.742.
`CC(C)C[C@@H]1NC(=O)[C@@]23C(=O)N[C@@H](Cc4ccccc4)C2[C@H](C)[C@@]2(C)O[C@H]2C3/C=C/C/C=C\CNC(=O)[C@@H](C)NC1=O` (stereo not given in full) showed a composite z-score [1] of -0.702, a z-score [2] of 0.0935 and a composite z-score [3] of 0.58. The composite z-score [4] was -0.463, the composite z-score [5] was -1.19 and the composite z-score [6] was -0.228. For the same compound, the composite z-score [7] was 0.0899, the composite z-score [8] was -0.636 and the composite z-score [9] was -0.212. The composite z-score [10] was -0.116.
`CCCCC(=C=CC[C@H](O)c1ccc(OCCO)cc1)C[C@H](O)c1cc(Cl)cc(Cl)c1O` gave a composite z-score [1] of 0.584, a z-score [2] of -1.63 and a composite z-score [3] of 0.0916. For the same compound, the composite z-score [4] was 0.0258, the composite z-score [5] was -0.0211 and the composite z-score [6] was -0.198. The composite z-score [7] was -0.153, the composite z-score [8] was 0.452 and the composite z-score [9] was 0.849. It also gave a composite z-score [10] of 0.779.
In the case of `O=C(N1CCOCC1)[C@@]1(CCS(=O)(=O)c2ccccc2)N=C(c2ccc(OCCCO)cc2)O[C@H]1c1ccccc1`, the composite z-score [1] is reported as 1.1, the z-score [2] is reported as -0.892 and the composite z-score [3] is reported as -0.563. The composite z-score [4] was 2.58, the composite z-score [5] was 1.33 and the composite z-score [6] was -0.0084. For the same compound, the composite z-score [7] was -0.0441, the composite z-score [8] was -0.273 and the composite z-score [9] was 1.85. It also gave a composite z-score [10] of 2.84.
Compound `O=C(CS)NCCCCCCNC(=O)[C@@H]1C[C@@H]2C(=O)NCC(=O)N2[C@@H]1c1ccc(O)cc1` has a composite z-score [1] of -1.1, a z-score [2] of 0.394 and a composite z-score [3] of -0.601. The composite z-score [4] was 1.16, the composite z-score [5] was 0.754 and the composite z-score [6] was -0.239. For the same compound, the composite z-score [7] was -0.0035, the composite z-score [8] was 0.0595 and the composite z-score [9] was -0.549. It also gave a composite z-score [10] of -1.04.
`COc1ccc([Si](C)(C)[C@H]2[C@H](CC(=O)N3Cc4ccccc4C[C@H]3CO)O[C@@]3(C(=O)N(Cc4ccc(N5C(=O)c6cccc7cccc5c67)cc4)c4ccccc43)[C@@H]2C)cc1` showed a composite z-score [1] of 1.3, a z-score [2] of -3.26 and a composite z-score [3] of 0.952. It also gave a composite z-score [4] of 0.732, a composite z-score [5] of 0.049 and a composite z-score [6] of -0.124. It also gave a composite z-score [7] of -0.279, a composite z-score [8] of -0.49 and a composite z-score [9] of 1.65. For the same compound, the composite z-score [10] was 0.609.
For `COCCOC(=O)N1C(=O)[C@@]2(c3cc(C#CCCO)ccc31)[C@H](C(=O)N1CCCCCCC1)[C@H]1C(=O)O[C@H](c3ccccc3)[C@H](c3ccccc3)N1[C@@H]2c1ccccc1OCCO`, the composite z-score [1] was 1.4, the z-score [2] was -1.79 and the composite z-score [3] was 1.18. It also gave a composite z-score [4] of 2.73, a composite z-score [5] of 1.5 and a composite z-score [6] of 0.993. For the same compound, the composite z-score [7] was 2.38, the composite z-score [8] was 2.99 and the composite z-score [9] was 3.19. The composite z-score [10] was 1.85.
